Only some compounds are listed: those with a hit (about 19% of all), similar ones and a draw of the others.
DT40 TDP1 CPT = growth inhibition of DT40 Tdp1-/-;hTDP1 cells with camptothecin (screen for TDP1 inhibitors) | chicken DT40 Tdp1-/-;hTDP1 cells + 20 nM CPT, ATP luminescence, 48 h | Potency, µM (top dose mostly 46.2 µM), actives largely listed as inhibitors | 420,000 tested, 12% active | AID 686979; note: nearly all actives have a fitted effect of over 55% in size
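Chicken DT40 Tdp1-/- cells stably complemented with human TDP1 were seeded at 400 cells/well in medium containing 20 nM camptothecin, exposed to pin-transferred compounds, and grown at 37 °C for at least 48 hr. Viability was read as ATP luminescence.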
DT40 TDP1 no CPT = qHTS for Inhibitors of human tyrosyl-DNA phosphodiesterase 1 (TDP1): qHTS in cells in absence of CPT | DT40 Tdp1-/- hTDP1 cells, no CPT, ATP luminescence, 48 h | Potency, µM (doses to about 46.2 µM), most hits filed as inhibitors | 420,000 tested, 15% active; note: nearly all actives have a fitted effect of over 55% in size
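Readout: luminescence from CellTiter-Glo after 30 min in the dark at RT. Cells: DT40 Tdp1-/- with stable hTDP1, 400/well. Exposure: compounds alone, ≥48 hr, 37 °C.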
HT1080NT lethal = kills 2HG-producing HT-1080-NT fibrosarcoma cells | HT-1080-NT fibrosarcoma viability, CellTiter-Glo ATP luminescence, 48 h | Potency, µM (doses to about 46.1 µM), hits mostly cytotoxic | 360,000 tested, 1.6% active | AID 686970;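 note: NT is the 2HG producing partner of a matched IDH1 knockdown line; nearly all actives have a fitted effect of over 55% in size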
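A 48-hour cytotoxicity screen used HT-1080-NT cells plated 2 hours before compound delivery. ATP-based CellTiter-Glo luminescence measured viability, normalized to DMSO and no-cell controls.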
IL-1B inflam inh = inhibitors of inflammasome signaling (IL-1 beta secretion) | THP-1 LPS/ATP IL-1B secretion, AlphaLISA, 16 h; stronger effect = lower value | activity change, % at 57.5 µM | AID 743279 | 360,000 tested, 4.7% active; in the data active = activity change below about -50%; inconclusive = mostly about -30% to -49%
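Secreted IL-1B measured by AlphaLISA bead assay after 16 h compound exposure of THP-1 cells; compounds (final up to 57.5 uM) added 1 h before LPS (250 ng/mL) and ATP (1.25 mM) stimulation; lower signal means less secretion.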
HT1080 IDH1KD tx = kills HT-1080 cells with IDH1 knockdown | 360,000 tested, 2% active | HT-1080 IDH1 knockdown viability, ATP luminescence, 48 h | AID 686971 | Potency, µM (top dose mostly 46.1 µM), most hits filed as cytotoxic
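Assay cells: HT-1080 with IDH1 knockdown, 750 per well, RPMI/5% FBS. Exposure: 48 h at 37 °C following 2 h pre-incubation. Read: CellTiter-Glo luminescence; fitted concentration-response, curve class assigned.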
Of the large screens only hits and unclear results are named; the others gave an inactive call. Unless noted, calls come from the whole dose curve; as a rule, active = well fitted curve in the direction sought with a large enough effect; inconclusive = small, poorly fitted or top-dose-only effect, or another doubt; inactive = no such curve, though single readings can be large; an effect the other way counts as inactive or inconclusive.

C[C@@H]1C(=O)O[C@H]2[C@H](O)[C@@]34[C@H]5C[C@@H](C(C)(C)C)[C@]36[C@@H](OC(=O)[C@@H]6O)O[C@@]4(C(=O)O5)[C@@]12O	none
CC(C)CC(NC(=O)OCc1ccccc1)C(=O)NC(Cc1c[nH]c2ccccc12)C(=O)O (centres undefined)	HT1080NT lethal inconclusive
COc1ccc(-c2cc(-c3ccccc3)nc(SCC(=O)Nc3ccccc3C)c2C#N)cc1	none (no result: HT1080NT lethal, IL-1B inflam inh, HT1080 IDH1KD tx)
COc1cc(CN2CCC(CCC(=O)NC3CC3)CC2)cc(Cl)c1OC	none
CN(C)Cc1c(-c2ccc(Cl)cc2)nc2ccc(Cl)cn12	DT40 TDP1 CPT inconclusive, DT40 TDP1 no CPT 13µM
O=[N+]([O-])c1ccc(NCCNS(=O)(=O)c2ccccc2)cc1	DT40 TDP1 no CPT inconclusive
Cc1cc(C)c(-c2csc(NC(=O)/C=C/c3cccs3)n2)c(C)c1	DT40 TDP1 CPT inconclusive, DT40 TDP1 no CPT 18.4µM
CCOc1ccc(N(C)S(=O)(=O)c2ccc(C)c(C(=O)N3CCN(Cc4ccc5c(c4)OCO5)CC3)c2)cc1	DT40 TDP1 CPT inconclusive, DT40 TDP1 no CPT inconclusive, IL-1B inflam inh -89
Cc1cccc(C(=O)Oc2csc(=S)n2C(=O)c2cccc(C)c2)c1	HT1080NT lethal 7.3µM, HT1080 IDH1KD tx 4.6µM
CCCC(C(=O)Nc1ccc2c(C)cc(=O)oc2c1)c1ccccc1 (centres undefined)	DT40 TDP1 CPT 25.9µM, DT40 TDP1 no CPT inconclusive
COc1cc2c(cc1OC)C(COc1ccc(F)cc1)N(C(=O)Cc1ccc(F)cc1)CC2 (centres undefined)	DT40 TDP1 CPT 26µM, DT40 TDP1 no CPT 16µM (no result: HT1080NT lethal, IL-1B inflam inh, HT1080 IDH1KD tx)
CN(CC(=O)NCc1ccc(F)cc1)S(=O)(=O)c1ccc2[nH]c3c(c2c1)CCCC3	DT40 TDP1 CPT 20.6µM, DT40 TDP1 no CPT 18.4µM (no result: HT1080NT lethal, IL-1B inflam inh, HT1080 IDH1KD tx)
CCCCN(C)C(=O)CSc1nc2ccccc2nc1Cc1ccc(C)cc1	DT40 TDP1 CPT inconclusive, DT40 TDP1 no CPT 16.4µM (no result: HT1080NT lethal, IL-1B inflam inh, HT1080 IDH1KD tx)
C/C=C\C=C\C(=O)N1CC2(CC(c3cccc(NC(=O)CC(c4ccccc4)c4ccccc4)c3)=NO2)C[C@H]1C(N)=O (some centres undefined)	DT40 TDP1 CPT inconclusive, DT40 TDP1 no CPT 18.4µM
COc1cc2cc(CN(CCc3cccc(C)c3)C(=S)NCCCN(C)C)c(=O)[nH]c2cc1OC	DT40 TDP1 no CPT inconclusive, IL-1B inflam inh inconclusive
Cc1ccc2[nH]c(=O)c(CN(CC3CCCO3)C(=O)c3ccncc3)cc2c1 (centres undefined)	none
CCC(C(=O)NC1CCCC1)N(Cc1ccco1)C(=O)CNS(=O)(=O)c1ccccc1 (centres undefined)	none
CC(C)CCN1C(Nc2ccccc2)=NC[C@@H]1Cc1ccccc1	DT40 TDP1 CPT inconclusive, DT40 TDP1 no CPT 16µM
C[C@@]12C(=O)Nc3ccc(Br)cc3C(=O)N1[C@H]1c3cc(Cl)ccc3OC[C@@H]1[C@@H]2c1ccccc1	DT40 TDP1 CPT inconclusive, DT40 TDP1 no CPT 18µM
Cc1cc(C)c2nc(NNC(=O)c3ccc(S(=O)(=O)N4CCc5ccccc5C4)cc3)sc2c1	DT40 TDP1 CPT 5.2µM, DT40 TDP1 no CPT 4.6µM, HT1080NT lethal inconclusive, HT1080 IDH1KD tx 6.5µM
C[C@@H]1Cc2c(O)c(O)cc(O)c2C(=O)O1	DT40 TDP1 CPT inconclusive, DT40 TDP1 no CPT inconclusive
N#CC(C#N)=Cc1cc2ccccc2nc1N1CCOCC1	DT40 TDP1 CPT 13µM, DT40 TDP1 no CPT 10.3µM
CCSc1nc(C)cc(C)c1S(=O)(=O)c1ccccc1C	DT40 TDP1 CPT inconclusive, DT40 TDP1 no CPT 21µM
Cc1ccc(C)c(Cn2c(C(=O)OC(C)C)cc3c2ccn3C)c1	DT40 TDP1 no CPT inconclusive
CCCOc1ccc(N2CC(C(=O)NC3=NCCS3)CC2=O)cc1 (centres undefined)	none
Cc1ccc(C(=O)OCC(=O)Nc2ccc3c(c2)OCO3)c(O)c1	none
CC(C)(C)N(NC(=O)OCc1ccccc1)C(=O)c1ccccc1Cl	none
Cc1cc(N/N=C/c2ccc(F)cc2)nc(-n2nc(C)cc2C)n1	DT40 TDP1 CPT 2.9µM, DT40 TDP1 no CPT 3.7µM, HT1080NT lethal inconclusive, HT1080 IDH1KD tx 1.8µM
CCCNC(=O)c1cc(S(=O)(=O)N2CCc3ccccc32)cn1C	DT40 TDP1 CPT 23µM, DT40 TDP1 no CPT 18µM
CCc1c(C(=O)NC2CCCc3ccccc32)[nH]c(C)c1C(C)=O (centres undefined)	DT40 TDP1 CPT inconclusive, DT40 TDP1 no CPT 15µM, HT1080NT lethal inconclusive
Cc1noc(C)c1NC(=O)N(C)C[C@H]1Oc2c(NC(=O)Nc3ccc(C(F)(F)F)cc3)cccc2C(=O)N([C@H](C)CO)C[C@@H]1C	DT40 TDP1 no CPT inconclusive
COc1cc2c(cc1OC)CN(C(=O)c1cc3ccccc3oc1=O)CC2	DT40 TDP1 CPT 10µM, DT40 TDP1 no CPT 12µM, HT1080NT lethal inconclusive, HT1080 IDH1KD tx 16µM

Source: PubChem BioAssay
